Experimental data as given in the supplement of paper PMC11060735.
Where “and” joins values, the source holds several entries; their conditions need not be identical. Equal values may be shown once. Where a name gives a salt, the structure may show the parent alone. ± gives the standard deviation of the averaged measurements. Whole data set: some 1,800 compounds, median “GFP- (p16Ink4a-) cell count relative to negative-control wells” near 0.99, cut for the lowest 2% near 0.5. This excerpt belongs to a sample that is enriched for the lowest values.

System: mouse p16Ink4a+/- lung fibroblasts (INKBRITE, bleomycin-injured)
Test: GFP- (p16Ink4a-) cell count relative to negative-control wells (fold of vehicle); higher = more p16Ink4a- cells surviving
Conditions: 1 µM; 3 days

| Compound | GFP- |
| --- | --- |
| CCN(CC)CCCCNc1ncc2cc(-c3cc(OC)cc(OC)c3)c(NC(=O)NC(C)(C)C)nc2n1 | 0.935 |
| COc1ccc(-c2ccc3ncc4c(c3c2)n(-c2ccc(N3CCNCC3)c(C(F)(F)F)c2)c(=O)n4C)cn1 | 0.4 |
| COc1cc2nccc(Oc3ccc(NC(=O)Nc4ccc(F)cc4F)c(F)c3)c2cc1OC | 0.466 |
| Cn1nc(C(C)(C)C)cc1C(=O)N[C@@H](Cc1cccc(Cl)c1)C(=O)NCC#N [Cathepsin Inhibitor 1] | 1.01 |
| CC1(C)CCC2=C(O1)c1ccccc1C(=O)C2=O [beta-Lapachone] | 1.08 |
| Cc1cc(CN2CCN(c3c(Br)cnc4[nH]c(-c5ccc(N6CCN(C)CC6)cc5)nc34)CC2)no1 | 0.664 ± 0.17 |
| Cc1ccc(Cl)cc1N(CC(=O)Nc1c(F)cccc1F)S(C)(=O)=O | 1.06 |
| Cc1ccc([N+](=O)[O-])cc1S(=O)(=O)N(C)/N=C/c1cnc2ccc(Br)cn12 | 0.385 |
| Nc1ncn([C@@H]2O[C@H](CO)[C@@H](O)[C@H]2O)c(=O)n1 [5-azacytidine, Azacitidine] | 0.758 ± 0.04 |
| Cc1cc(NS(=O)(=O)c2ccc(N)cc2)no1 [Sulfamethoxazole] | 0.967 |
| Cn1ncnc1[C@H]1c2nnc(O)c3cc(F)cc(c23)N[C@@H]1c1ccc(F)cc1 | 0.616 ± 0.066 |
| CCN1CCC[C@H]1CNC(=O)c1cc(S(N)(=O)=O)ccc1OC [Levosulpiride] | 0.964 |
| Cc1cc(C)c2c(c1)[C@@H](N(Cc1cc(C(F)(F)F)cc(C(F)(F)F)c1)c1nnn(C)n1)CCCN2C[C@H]1CC[C@H](C(=O)O)CC1 [Evacetrapib] | 0.993 |
| Cc1ccc(Nc2nccc(N(C)c3ccc4c(C)n(C)nc4c3)n2)cc1S(N)(=O)=O [Pazopanib] | 0.999 and 1.07 |
| Nc1cc(C(F)(F)F)c(-c2cc(N3CCOCC3)nc(N3CCOCC3)n2)cn1 [Buparlisib] | 0.719 |
| Oc1cc2c(cc1O)[C@@H]1c3ccc(O)c(O)c3OC[C@]1(O)C2 [Hematoxylin] | 0.962 |
| COc1cc([C@@H]2c3cc4c(cc3[C@@H](O[C@@H]3O[C@@H]5CO[C@@H](C)O[C@H]5[C@H](O)[C@H]3O)[C@H]3COC(=O)[C@H]23)OCO4)cc(OC)c1O [Etoposide] | 0.985 |
| CCOC(=O)[C@H](CCc1ccccc1)N[C@H]1CCc2ccccc2N(CC(=O)O)C1=O [Benazepril] | 1.01 |
| CC(C)c1nc(CN(C)C(=O)N[C@@H](CCN2CCOCC2)C(=O)N[C@H](CC[C@H](Cc2ccccc2)NC(=O)OCc2cncs2)Cc2ccccc2)cs1 [Cobicistat] | 1.04 |
| COC(=O)Nc1nc2cc(C(=O)c3ccc(F)cc3)ccc2[nH]1 [Flubendazole] | 0.933 |
| C=CCn1c(=O)c2cnc(Nc3ccc(N4CCN(C)CC4)cc3)nc2n1-c1cccc(C(C)(C)O)n1 | 0.409 |
| NC(=O)N1CCC(CC(=O)N2CCC([C@H]3c4ncc(Br)cc4CCc4cc(Cl)cc(Br)c43)CC2)CC1 [Lonafarnib] | 0.808 |
| Cn1cc(-c2cnn3c(N)c(Br)c([C@@H]4CCCNC4)nc23)cn1 | 0.988 |
| O=C(O)CCNC(=O)c1ccccc1 [Betamipron] | 1.06 |
| C#Cc1cccc(Nc2ncnc3cc(OCCOC)c(OCCO)cc23)c1 | 0.823 |
| O=C1c2cccc(O)c2C(=O)c2c(O)cc(CO)cc21 [Aloe-emodin] | 1.13 |

| Compound | GFP- |
| --- | --- |
| Cn1c(=O)n(-c2ccc(C(C)(C)C#N)cc2)c2c3cc(-c4cnc5ccccc5c4)ccc3ncc21 [Dactolisib] | 0.74 |
| C=CCc1ccc(O)c(-c2ccc(O)c(CC=C)c2)c1 [Honokiol] | 0.883 |
| O=C(O)C(O)Cc1ccc(O)c(O)c1 (stereo not drawn) [Sodium Danshensu] | 1.19 |
| CC1=NC(N)=C(C(=O)OC2CN(C(c3ccccc3)c3ccccc3)C2)C(c2cccc([N+](=O)[O-])c2)/C1=C(/O)OC(C)C (stereo not drawn) [Azelnidipine] | 1.11 |
| CCNC(=O)c1[nH]nc(-c2cc(Cl)c(O)cc2O)c1-c1ccc(OC)cc1 | 0.89 |
| CC1CCN(CC[C@H]2CCCN2S(=O)(=O)c2cccc(O)c2)CC1 | 0.862 |
| Cc1c(OCC(F)(F)F)ccnc1C[S@@](=O)c1nc2ccccc2[nH]1 [Dexlansoprazole] | 0.956 |
| Cc1coc2c1C(=O)C(=O)c1c-2ccc2c(C)cccc12 [Tanshinone I] | 1.03 |
| NS(=O)(=O)c1cc2c(cc1Cl)NCNS2(=O)=O [Hydrochlorothiazide] | 1.06 |
| CC(C)(C)Cn1c(N)nc2ccc(-c3[nH]c(C(C)(C)C)nc3-c3ccc(F)cc3)nc21 | 0.974 |
| O=c1cc(-c2ccccc2)oc2cc(O)cc(O)c12 [Chrysin] | 0.996 |
| COc1ccc(CNc2nc(N3CCC[C@H]3CO)ncc2C(=O)NCc2ncccn2)cc1Cl [Avanafil] | 1.06 |
| C/C(=N\NC(=S)N1CCC1)c1ccccn1 | 0.4 |
| Cc1ccc(F)c(NC(=O)Nc2ccc(-c3cccc4[nH]nc(N)c34)cc2)c1 [Linifanib] | 0.965 |
| O=C1C(Cl)=C(N2CCOCC2)C(=O)N1c1ccc(Cl)c(Cl)c1 | 1.05 |
| C#C[C@]1(O)CC[C@H]2[C@@H]3CCc4cc(OC)ccc4[C@H]3CC[C@@]21C [Mestranol] | 1.15 |
| CCOC(=O)c1c(CSc2ccccc2)n(C)c2cc(Br)c(O)c(CN(C)C)c12 [Arbidol HCl] | 0.933 |
| FC(F)c1nc2ccccc2n1-c1nc(N2CCOCC2)nc(N2CCOCC2)n1 | 0.711 |
| Cc1c(CN2CCN(C(=O)[C@H](C)O)CC2)sc2c(N3CCOCC3)nc(-c3cnc(N)nc3)nc12 | 0.612 |
| CNC(=O)c1ccccc1Nc1nc(Nc2ccc(N3CCOCC3)cc2OC)ncc1Cl | 0.742 |
| O=C(NCc1ccccc1)c1csc(Nc2ccncn2)n1 [Thiazovivin] | 1.04 |
| C[C@H](NCc1ccc(OCc2cccc(F)c2)cc1)C(N)=O [Safinamide] | 1.06 |
| Cc1ccnc2c1NC(=O)c1cccnc1N2C1CC1 [Nevirapine] | 1.06 |
| COc1cc(Nc2ncc(F)c(Nc3ccc4c(n3)N(COP(=O)(O)O)C(=O)C(C)(C)O4)n2)cc(OC)c1OC [Fostamatinib] | 0.771 |
| CC(C)C[C@@H](C=O)NC(=O)[C@H](CC(C)C)NC(=O)[C@H](CC(C)C)NC(=O)OCc1ccccc1 | 0.302 |
| N#Cc1ccc2[nH]cc(CCCCN3CCN(c4ccc5oc(C(N)=O)cc5c4)CC3)c2c1 [Vilazodone] | 1.07 |

| Compound | GFP- |
| --- | --- |
| CCO/C(O)=C1\C(C)=NC(C)=C(C(=O)OC)C1c1cccc(Cl)c1Cl (stereo not drawn) [Felodipine] | 0.531 |
| CCn1cc(C(=O)O)c(=O)c2ccc(C)nc21 [Nalidixic Acid] | 0.895 |
| C[C@]12CC[C@@H]3c4ccc(O)cc4C[C@@H](CCCCCCCCCS(=O)CCCC(F)(F)C(F)(F)F)[C@H]3[C@@H]1CC[C@@H]2O (stereo partly drawn) [Fulvestrant] | 1.15 |
| COC(=O)[C@H]1[C@H]2C[C@@H]3c4[nH]c5cc(OC)ccc5c4CCN3C[C@H]2C[C@@H](OC(=O)c2cc(OC)c(OC)c(OC)c2)[C@@H]1OC [Reserpine] | 0.806 |
| CC[C@]1(O)C[C@@H]2CN(CCc3c([nH]c4ccccc34)[C@@](C(=O)OC)(c3cc4c(cc3OC)N(C=O)[C@@H]3C45CCN4CC=C[C@](CC)([C@H]45)[C@@H](OC(C)=O)[C@]3(O)C(=O)OC)C2)C1 (stereo partly drawn) [Vincristine] | 0.699 |
| COc1ccc(-c2ccc3cc(C(=O)O)ccc3c2)cc1C12CC3CC(CC(C3)C1)C2 [Adapalene] | 1.05 |
| O=C1Nc2ccc(I)cc2/C1=C/c1cc(Br)c(O)c(Br)c1 | 1.02 |
| Cc1nc(NC(=O)N2CCC[C@H]2C(N)=O)sc1-c1ccnc(C(C)(C)C(F)(F)F)c1 | 0.875 |
| COc1nc(C)cnc1NS(=O)(=O)c1cccnc1-c1ccc(-c2nnco2)cc1 [Zibotentan] | 1.19 |
| CN(NC(=O)CC(=O)NN(C)C(=S)c1ccccc1)C(=S)c1ccccc1 [Elesclomol] | 0.277 |
| COC(=O)[C@]12CCC(C)(C)C[C@@H]1[C@@H]1C(=O)C=C3[C@]4(C)C=C(C#N)C(=O)C(C)(C)[C@@H]4CC[C@@]3(C)[C@]1(C)CC2 [Bardoxolone Methyl] | 0.406 |
| CS(=O)(=O)OCCCCOS(C)(=O)=O [Busulfan] | 0.83 |
| Cc1[nH]c(/C=C2\C(=O)Nc3ccccc32)c(C)c1CCC(=O)O [Orantinib] | 1.09 |
| COc1cccc2c1C(=O)c1c(O)c3c(c(O)c1C2=O)C[C@@](O)(C(C)=O)C[C@@H]3O[C@H]1C[C@H](N)[C@H](O)[C@H](C)O1 [Daunorubicin] | 0.754 |
| CCOC(=O)[C@H]1O[C@@H]1C(=O)N[C@@H](CC(C)C)C(=O)NCCC(C)C [Aloxistatin] | 0.833 |
| C=C1/C(=C\C=C2/CCC[C@]3(C)[C@@H]([C@H](C)CCCC(C)(C)O)CC[C@@H]23)C[C@@H](O)C[C@@H]1O [Calcitriol, DN-101] | 1.39 |
| CN1CCOC(c2ccccc2)c2ccccc2C1 (stereo not drawn) [Nefopam] | 1.1 |
| CCN(CC)C(=S)SSC(=S)N(CC)CC [Disulfiram] | 0.453 |
| CCN1CCN(Cc2ccc(Nc3ncc(F)c(-c4cc(F)c5nc(C)n(C(C)C)c5c4)n3)nc2)CC1 | 0.983 |
| C=C1C(=O)O[C@@H]2/C=C(\C)CC/C=C(\C)CC[C@@H]12 [Costunolide] | 1.1 |
| CN1CCN(S(=O)(=O)c2ccc(-c3cnc(N)c(C(=O)Nc4cccnc4)n3)cc2)CC1 | 0.998 |
| CC(C)N(CCC(=O)c1ccc2ccccc2c1)Cc1ccccc1 | 0.897 ± 0.031 |
| NC1(c2ccc(-c3nc4ccn5c(O)nnc5c4cc3-c3ccccc3)cc2)CCC1 | 0.82 |
| C=C1C(=O)[C@@]23C(CC[C@@H]1[C@H]2O)[C@@]12CO[C@]3(O)[C@@H](O)[C@@H]1C(C)(C)CC[C@@H]2O (stereo partly drawn) [Oridonin] | 0.884 |
| C#Cc1cccc(Nc2ncnc3cc(OCCOC)c(OCCOC)cc23)c1 [Erlotinib] | 0.287 |
| CNC(=O)c1ccc(N2C(=S)N(c3ccc(C#N)c(C(F)(F)F)c3)C(=O)C2(C)C)cc1F [Enzalutamide] | 1.11 |
